From PubChem BioAssay (NCATS)
Results filed as inconclusive are left out. A number with no mark means an inactive call. Calls of active or inactive are those of the source. Calls come from the whole dose curve; as a rule, active = well fitted curve in the direction sought with a large enough effect; inconclusive = small, poorly fitted or top-dose-only effect, or another doubt; inactive = no such curve, though single readings can be large; an effect the other way counts as inactive or inconclusive. Starred links: 1 amine or outer side, 2 acyl side, 3 side chain; linkers in the order of their positions; H or OH if unused. Positions of bridges follow the written chain, without caps; N, C: chain ends. Non-standard residues stand in square brackets, D forms with d. Residues, ends and D or L forms follow the SMILES beside them. Chains are numbered I, II in the order given. Actinocin(9to1) = Cc1c2oc3c(C)ccc(C(=O)[*:1])c3nc-2c(C(=O)[*:2])c(N)c1=O; NMeV = CN[CH](C(=O)O)C(C)C; Sar = CNCC(=O)O

What was measured:
[1] = BET inhibitor-based combinations targeting novel dependencies in MECOM-rearranged (r) AML: SET-2 cell line (AID 2202231); settings: SET-2 AML cells viability, CellTiter-Glo luminescence, 48 h; viability: active compounds read low, concentration not given here; note: nearly all actives have a fitted effect of over 35% in size;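 for viability: plate controls were DMSO treated cells for no effect and wells without cells for full effect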
How it was run: (§1)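 Viability of cells (500 per well) is scored by luminescent CellTiter-Glo at 48 hr post-dosing. Eleven-point titrations are normalized to DMSO and empty controls and reduced to AUC values.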

[2] = BET inhibitor-based combinations targeting novel dependencies in MECOM-rearranged (r) AML: UCSD-AML1 cell line (AID 2202235); note: nearly all actives have a fitted effect of over 40% in size
How it was run: (§2)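 Using pin-tool transfer, drugs were added in 11 doses to cells (500/well), incubated 48 hr, and assessed with CellTiter-Glo. Z-AUC is a mean-centring transformation applied separately to each screened line.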

[3] = BET inhibitor-based combinations targeting novel dependencies in MECOM-rearranged (r) AML: AML-191 cell line (AID 2202236; note: nearly all actives have a fitted effect of over 35% in size)
How it was run: as §1

[4] = BET inhibitor-based combinations targeting novel dependencies in MECOM-rearranged (r) AML: OCI-AML3 cell line (AID 2202232); settings: Potency: OCI-AML3 viability; note: nearly all actives have a fitted effect of over 35% in size
How it was run: as §1

[5] = BET inhibitor-based combinations targeting novel dependencies in MECOM-rearranged (r) AML: MV-4-11 cell line (AID 2202233); note: nearly all actives have a fitted effect of over 45% in size
How it was run: as §2

[6] = BET inhibitor-based combinations targeting novel dependencies in MECOM-rearranged (r) AML: AML-194 cell line (AID 2202237; note: nearly all actives have a fitted effect of over 40% in size)
How it was run: as §1

[7] = BET inhibitor-based combinations targeting novel dependencies in MECOM-rearranged (r) AML: HNT-34 cell line (AID 2202234); note: nearly all actives have a fitted effect of over 35% in size
How it was run: as §2
Potency is the fitted concentration of half-maximal effect.

## CC/C(=C(/CC)c1ccc(O)cc1)c1ccc(O)cc1
[1]
  Potency: 20900 nM (active)
[2]
  Potency: inactive

## O=C(NO)c1cnc(NC2(c3cccc(F)c3)CCCCC2)nc1
[1]
  Potency: 9340 nM (active)
[3]
  Potency: 10500 nM (active)

## COc1ccc(-c2ccc3c(N4CCOC[C@@H]4C)nc(N4CCOC[C@@H]4C)nc3n2)cc1CO
[4]
  Potency: 148 nM (active)
[5]
  Potency: 132 nM (active)

## C=CC(=O)Nc1ccc(F)c(-c2ncnc3[nH]cc(C(=O)OCC)c23)c1
[1]
  viability: 83.4%
[2]
  Potency: inactive
[3]
  Potency: inactive
[6]
  Potency: inactive

## C[C@@H]1CC2C3C[C@H](F)C4=CC(=O)C=C[C@]4(C)[C@@]3(F)[C@@H](O)C[C@]2(C)[C@@]1(OC(=O)c1ccco1)C(=O)SCF (stereo partly drawn)
[4]
  Potency: 20900 nM (active)
[5]
  Potency: 20900 nM (active)

## c1ccc(CNCc2ccc(CN3CCCNCCNCCCNCC3)cc2)nc1
[1]
  viability: 110%
[7]
  Potency: inactive
[3]
  Potency: inactive
[6]
  Potency: inactive

## CN(C)CCN(C)C(=O)c1ccc(NC(=O)Nc2ccc(-c3nc(N4CCOCC4)c4ccn(CC(F)(F)F)c4n3)cc2)cc1
[4]
  Potency: 934 nM (active)

## N#CCC1(n2cc(-c3ncnc4[nH]ccc34)cn2)CN(C2CCN(C(=O)c3ccnc(C(F)(F)F)c3F)CC2)C1
[4]
  Potency: 1660 nM (active)
[5]
  Potency: 16600 nM (active)

## COC(=O)[C@H]1[C@@H](O)[C@@]2(O)c3c(OC)cc(O[C@@H]4O[C@@H]([C@@H](O)CO)CO[C@H]4OC)cc3O[C@@]2(c2ccc(OC)cc2)[C@@H]1c1ccccc1
[1]
  viability: 77.8%
[3]
  Potency: inactive

## CC/C(=C(/c1ccc(/C=C/C(=O)O)cc1)c1ccc2[nH]ncc2c1)c1ccc(F)cc1Cl
[1]
  viability: 98.4%
[2]
  Potency: inactive
[3]
  Potency: inactive
[6]
  Potency: inactive

## O=c1ncccn1[C@@H]1O[C@H](CO)[C@@H](O)[C@H]1O
[1]
  viability: 109%
[7]
  Potency: inactive
[3]
  Potency: inactive
[6]
  Potency: inactive

## O=C1NC(=O)[C@@H](c2cn3c4c(cccc24)CCC3)[C@@H]1c1c[nH]c2ccccc12
[1]
  Potency: 1320 nM (active)
[7]
  Potency: 934 nM (active)
[3]
  Potency: 934 nM (active)
[6]
  Potency: 934 nM (active)

## CCOC(=O)[C@@]1(CCCCCCOc2ccc(Cl)cc2)CO1
[1]
  viability: 92%
[2]
  Potency: inactive
[6]
  Potency: inactive

## CC[C@H]1OC(=O)[C@H](C)[C@@H](O[C@H]2C[C@@](C)(OC)[C@@H](O)[C@H](C)O2)[C@H](C)[C@@H](O[C@@H]2O[C@H](C)C[C@H](N(C)C)[C@H]2O)[C@](C)(O)C[C@@H](C)CN(C)[C@H](C)[C@@H](O)[C@]1(C)O
[1]
  Potency: 468 nM (active)
[2]
  Potency: inactive
[6]
  Potency: inactive

## Nc1ncn([C@H]2C[C@H](O)[C@@H](CO)O2)c(=O)n1
[4]
  Potency: 417 nM (active)
[5]
  Potency: 332 nM (active)

## Cn1nccc1Nc1nccc(-c2cc3c(s2)C(C)(C)N(CCN2CCOCC2)C3=O)n1
[4]
  Potency: 1320 nM (active)
[5]
  Potency: 4170 nM (active)

## CCCCC[C@H](O)C=C[C@H]1[C@H](O)CC(=O)[C@H]1CC=CCCCC(=O)O
[4]
  Potency: 5900 nM (active)

## CN[C@@H](C)C(=O)N[C@H](C(=O)N1CCC[C@H]1C(=O)Nc1sc(-c2ncco2)nc1-c1ccccc1)C1CCCCC1
[1]
  viability: 112%
[2]
  Potency: 1180 nM (active)
[6]
  Potency: inactive

## O=c1[nH]nc2c3c(cccc13)NC(CN1Cc3ccccc3C1)=N2
[4]
  Potency: 16600 nM (active)
[5]
  Potency: 16600 nM (active)

## COc1ccc2c(c1)C(c1ccc(F)cc1)=C(CN1CCCC1)CO2
[1]
  viability: 95.4%
[2]
  Potency: inactive
[3]
  Potency: inactive

## CCOc1ccc(Cc2cc([C@@H]3O[C@H](CO)[C@@H](O)[C@H](O)[C@H]3O)ccc2Cl)cc1
[1]
  viability: 95%
[7]
  Potency: inactive
[6]
  Potency: inactive

## COc1cc(N2CCN(C)CC2)ccc1Nc1ncc2c(n1)N(C)c1ccccc1C(=O)N2
[4]
  Potency: 18600 nM (active)
[5]
  Potency: 18600 nM (active)
[7]
  Potency: 26300 nM (active)

## COc1ncc(Nc2ncc(C(C)N3CCN(S(C)(=O)=O)CC3)cc2-c2nc(C)nc(N)n2)cc1F (stereo not drawn)
[1]
  viability: 73.4%
[7]
  Potency: inactive
[6]
  Potency: inactive

## CCc1c(C(=O)NNC(=O)[C@@H](O)c2cc(F)cc(F)c2)ccc(O)c1C
[4]
  Potency: inactive
[5]
  Potency: inactive
[7]
  Potency: inactive
[2]
  Potency: 7420 nM (active)
[3]
  Potency: inactive
[6]
  Potency: inactive

## Cc1c2oc3c(C)ccc(C(=O)NC4C(=O)NC(C(C)C)C(=O)N5CCCC5C(=O)N(C)CC(=O)N(C)C(C(C)C)C(=O)OC4C)c3nc-2c(C(=O)NC2C(=O)NC(C(C)C)C(=O)N3CCCC3C(=O)N(C)CC(=O)N(C)C(C(C)C)C(=O)OC2C)c(N)c1=O (stereo not drawn) (I: TVP[Sar][NMeV] / II: TVP[Sar][NMeV]; ester I:1-I:C, II:1-II:C; linker I:N-II:N via Actinocin(9to1); configuration not given here)
[4]
  Potency: 3.2 nM (active)
[5]
  Potency: 1.4 nM (active)
[7]
  Potency: 5.7 nM (active)
[2]
  Potency: 3.2 nM (active)
[3]
  Potency: 10.2 nM (active)
[6]
  Potency: 11.5 nM (active)
